# Experimental data taken from paper PMC4552634, “A New Set of Chemical Starting Points with Plasmodium falciparum Transmission-Blocking Potential for Antimalarial Drug Discovery” (PLoS ONE, 2015).
# The whole screen tested about 13,000 compounds, of which about 3,200 (25%) showed an effect of 50% or more. This is one part of the list.
# System: P. falciparum stage V gametocytes
# Design: BacTiter-Glo ATP luminescence viability of purified stage V gametocytes in 384-well plates, per cent inhibition versus DMSO
# Settings: 48 h, 5 µM; inhibitor
row,Structure (SMILES),% Inhibition [%]
1,C[C@@H]1C[C@@H]([C@H](O)CC2CC(=O)NC(=O)C2)C(=O)[C@@H](C)C1 [TCMDC-125838],50.08
2,O=C(Nc1cccc(-c2cccc(-c3nc4ccc(C(F)(F)F)cc4[nH]3)c2)c1)Nc1ccc(F)c(F)c1F [TCMDC-133229],80.27
3,Cc1ccc(-c2nnc(Nc3ccc(CC(N)=O)cc3)c3ccccc23)cc1S(=O)(=O)NCC1CCCO1 (centres unmarked) [TCMDC-125615],-4.951
4,Cc1cc2nc(-c3cccc(C(=O)NC4CCN(Cc5ccccc5)CC4)c3)[nH]c2cc1C [TCMDC-140424],75.94
5,CN1CCN(CCCN(Cc2cccc(-c3cccc(CNC4CCCC4)c3)c2)C(=O)/C=C/c2ccccc2)CC1 [TCMDC-140543],105.2
6,Cn1cnc2nc(NCCc3ccccc3)nc(NCc3cccc4ccccc34)c21 [TCMDC-131862],52.06
7,COc1ccc(F)cc1-c1ccc(C(=O)N2CCCN(c3ccc(C#N)cn3)CC2)cc1 [TCMDC-133385],2.781
8,Clc1ccc(-c2cc(-c3csc(Nc4ccncc4)n3)on2)cc1 [TCMDC-135160],-12.1
9,Fc1ccc2nc(-c3cccc(-c4cccc(CNCCc5ccncc5)c4)c3)[nH]c2c1 [TCMDC-132857],-45.49
10,CC(=O)Nc1ccc2[nH]cc(C3CCN(CC4CCC(NC(=O)/C=C/c5ccc(Cl)c(Cl)c5)CC4)CC3)c2n1 (centres unmarked) [TCMDC-140114],6.04
11,CCCc1c(C(=O)Nc2ccc3c(c2)CCN(C2CCC2)CC3)cnn1-c1ccc(Cl)cc1 [TCMDC-136081],40.23
12,CN1CCC(N(Cc2ccc(-c3ccc(C(F)(F)F)cc3)cc2)C(=O)Cn2cc(Cc3cnn(C)c3)c(=O)nc2SCc2cccc(F)c2F)CC1 [TCMDC-141337],106.7
13,CN1CCN(CCCN(Cc2cccc(-c3ccc(CNC4CCCC4)cc3)c2)C(=O)/C=C/c2ccccc2)CC1 [TCMDC-140544],99.25
14,COc1cccc(C(=O)N2CCN(Cc3cccc(NC(=O)c4cccs4)c3)CC2)c1 [TCMDC-136327],-13.29
15,CCN(CCCN1CCCCC1)c1cc(C)nc(Nc2ccc(C)c(Cl)c2)n1 [TCMDC-132438],-8.632
16,Cc1cc(NC(=O)c2cccs2)ccc1OC1CCN(Cc2ccc(F)cc2)C1 (centres unmarked) [TCMDC-133754],20.26
17,CN1CCN(C(C(=O)NCc2cc(Cl)cc(Cl)c2)c2ccc(Nc3cccc(C(F)(F)F)c3)cc2)CC1 (centres unmarked) [TCMDC-134698],-89.62
18,O=C(Nc1ccc(N2CCC(Nc3ccccn3)CC2)cc1)c1cnc(Cl)c(Cl)c1 [TCMDC-134629],28.05
19,CCN(CC)CCN(CCN(CC)CC)c1ccc2c(c1)Sc1c(Cl)ccc(Cl)c1S2 [TCMDC-137934],63.92
20,CC[C@H](NC(=O)c1ccc(NC(=O)OC(C)(C)C)cc1)C(=O)N[C@@H](CO)C(=O)NCCCCc1ccccc1 [TCMDC-137189],5.299
21,COc1ccc2c(c1)CCCC2NCCCCNC(=O)c1ccc(NC(=O)c2ccc(Cl)cc2)cc1 (centres unmarked) [TCMDC-138690],6.749

row,Structure (SMILES),% Inhibition [%]
1,COc1ccc2nc(C)cc(NN=Cc3ccc(Cl)cc3)c2c1 [TCMDC-123971],99.29
2,CCOC(=O)C(NC(=O)Cc1ccccc1)C(C)C (stereo not drawn) [TCMDC-131334],-5.463
3,Cc1[nH]c(C)c(-c2ccc(-c3ccc(C#N)cc3)nc2)c(=O)c1Br [TCMDC-136169],28.48
4,Cc1cccc(C(=O)N2CCN(Cc3cccc(NC(=O)c4cccs4)c3)CC2)c1 [TCMDC-136328],7.958
5,O=C(O)C(F)(F)F.OC1CCCN(Cc2ccc(-c3ccc(-c4nc5ccccc5[nH]4)cc3)cc2)C1 (centres unmarked) [TCMDC-133829],-32.2
6,CC(=O)Nc1ccc(C(=O)Nc2cccc(-c3ccc(-c4nc5ccc(C(F)(F)F)cc5[nH]4)cc3)c2)cn1 [TCMDC-136832],60.22
7,CC(O)c1cccc(-c2ccc(Nc3ccnc4cc(-c5nccs5)ccc34)cc2)c1 (centres unmarked) [TCMDC-138331],-54.01
8,NC(N)=NCCCN(Cc1ccccc1)c1ccccc1 [TCMDC-131836],40.87
9,COC(=O)Nc1cc(C(F)(F)F)ccc1N1CCCC(NS(=O)(=O)c2ccc(C(C)(C)C)cc2)C1 (centres unmarked) [TCMDC-134158],-30.72
10,CC(C)c1ccc(Cn2cc(-c3ccncc3)c3cc(OCc4ccccc4)ccc32)cc1 [TCMDC-137225],2.514
11,O=C(c1cccs1)N1CCN(c2ccc([N+](=O)[O-])c(NC3CC3)c2)CC1 [TCMDC-123877],88.85
12,COc1ccc(OCCCON2C(N)=NC(N)=NC2(C)C)cc1 [TCMDC-131727],-17.37
13,O=C(CN1CCN(C(=O)c2ccco2)CC1)Nc1ccccc1Br [TCMDC-124849],32.72
14,Cc1cccc2nc(-c3ccc(-c4cccc(CNCCc5ccncc5)c4)s3)[nH]c12.O=C(O)C(F)(F)F [TCMDC-132853],-22.63
15,CNC(=O)CSc1nnc(-c2ccc(C)cc2)c(-c2ccc(C)cc2)n1 [TCMDC-123901],5.321
16,CN1CCN(CCCNc2ncc3c(-c4ccc(NC(=O)Nc5cc(C(F)(F)F)ccc5F)c(F)c4)nn(C)c3n2)CC1 [TCMDC-141611],81.4
17,c1ccc(COc2ccccc2COc2ccccc2-c2ccc3cccnc3n2)cc1 [TCMDC-136713],16.91
18,CC(=O)c1ccc(S(=O)(=O)N2CCC(C(=O)Nc3ccccc3N3CCCC3)CC2)cc1 [TCMDC-125467],-11.47
19,CCOc1ccc2ccccc2c1C(=O)Nc1cc(C)nn1-c1nc(C)cc(=O)[nH]1 [TCMDC-124946],-19.22
20,COc1c(CNCCCCCCNCc2c(OC)c(OC)c3ccccc3c2OC)c(OC)c2ccccc2c1OC [TCMDC-137837],111.1
